Experimental data as given in PubChem BioAssay (NCATS).
Inconclusive results are not listed. A number with no mark means an inactive call. The source made the active and inactive calls. The call rests on the fitted dose curve; in most records, active means well fitted inhibition curve with a large enough effect; inconclusive means small, poorly fitted or top-dose-only effect; inactive means flat fitted curve, though single readings scatter.

assay: P-glycoprotein substrates identified in KB-8-5-11 adenocarcinoma cell line, qHTS therapeutic library screen (AID 1346987); conditions: KB-8-5-11 (P-gp overexpressing) viability, CellTiter-Glo, 72 h; series mostly up to 44.5 µM; activity change, negative = cytotoxicity: at the top concentration; further: nearly all actives have a fitted effect of over 65% in size
Outline: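 P-gp-mediated resistance screen: KB-8-5-11 cells treated 72 h with compounds in dose-response. CellTiter-Glo viability.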
On the % scale 0 is the no-effect control and ±100 the full control effect.

Row | SMILES | activity change, negative = cytotoxicity | outcome
1 | CC/C=C/C(O)C(O)C1=C(C)C(=O)C2(O1)C(=O)NC(OC)(C(=O)c1ccccc1)C2O (centres undefined) | 5.21% [at 17.3 µM] | –
2 | CC(C)=CCc1c(O)cc2oc3cc(C)cc(O)c3c2c1C | -14.4% | –
3 | CC(=O)/C=C/C1(O)C(C)=CC(=O)CC1(C)C (centres undefined) | – | inactive
4 | CC1(C)O[C@H]2CC(=O)OC[C@@]23C1=C(O)C(=O)[C@]1(C)C3CC[C@@]2(C)[C@H](c3ccoc3)OC(=O)[C@H]3O[C@]321 (some centres undefined) | 7.55% [at 17.3 µM] | –
5 | NC(=O)C(O[C@@H]1O[C@H](CO[C@@H]2O[C@H](CO)[C@@H](O)[C@H](O)[C@H]2O)[C@@H](O)[C@H](O)[C@H]1O)c1ccccc1 (some centres undefined) | 4.32% [at 17.3 µM] | –
6 | CC(=O)O[C@@H]1C=C2[C@H](CC[C@@]3(C)[C@@]2(O)CC[C@H]2Cc4c([nH]c5ccccc45)[C@@]23C)O[C@@H]1C(C)(C)O | 3.85% [at 17.3 µM] | –
7 | CC1=C2CC(=O)C(C)CC/C=C(\C)CC2(O)OC1=O (centres undefined) | – | inactive
8 | OC[C@@]1(O)CO[C@H](OC[C@H]2O[C@@H](OCCc3ccccc3)[C@H](O)[C@@H](O)[C@@H]2O)[C@@H]1O | 9.18% [at 17.3 µM] | –
9 | CCOC(=O)C(CCc1ccccc1)NC1CCCN2CCCC(C(=O)O)N2C1=O (centres undefined) | – | inactive
10 | O=C(O)Cn1nnc(-c2ccc(CN(CCCCOc3ccc(CN4CCCC4)cc3)CCc3ccccc3)cc2)n1 | 4.22% | –
11 | CC(CC12CCCN1C(=O)C1CCCN1C2=O)OC(N)=O (centres undefined) | – | inactive
12 | Cc1cc(O[C@@H]2O[C@H](COC(=O)CC(=O)O)[C@@H](O)[C@H](O)[C@H]2O)c(C(C)C)cc1O | -7.8% [at 17.3 µM] | –
13 | C=C(C(=O)O)[C@@H]1CC[C@@]2(C)CCC[C@@](C)(O)[C@@H]2C1 | 9.93% | –
14 | OC[C@H]1O[C@@H](OCCc2ccccc2)[C@H](O[C@@H]2OC[C@@H](O)[C@H](O)[C@H]2O)[C@@H](O)[C@@H]1O | – | inactive [at 17.3 µM]
15 | C/C=C/C=C/C(O)=C1/C(=O)[C@]2(C)C3/C(=C(O)/C=C/C=C/C)C(=O)C4(C)C1[C@]1(C)O[C@@]4(O)[C@@]3(C)O[C@@]12O | – | inactive [at 17.3 µM]
16 | CC/C=C\CC1C(CC(=O)O)CCC1OC1OC(CO)C(O)C(O)C1O (centres undefined) | – | inactive
17 | CC1(O)CC(O)C2C(C(=O)O)=COC(OC3OC(CO)C(O)C(O)C3OC(=O)/C=C/c3ccc(O)cc3)C21 (centres undefined) | – | inactive [at 17.3 µM]
18 | CC(O)C/C=C/C=C/C(=O)OC1C=C2COC(=O)C2(O)C2(C)CCCC(C)(C)C12 (centres undefined) | 9.95% | –
19 | CNC(C)C(=O)NC(C(=O)N1CCCC1C(=O)Nc1cccc2ncccc12)C(C)C (centres undefined) | – | inactive
20 | CC1=C2C[C@@]3(C)[C@@H](CCC[C@@H]3C)C[C@@]2(O)OC1=O | 3.7% | –
21 | Cc1ccc(-c2c(-c3nn(C)c4ncnc(N5CC[C@H](N6CCCCC6)C5)c34)cnn2C)cc1 | 0.644% | –
22 | COc1cc(C(C)=O)ccc1O[C@@H]1O[C@H](CO[C@@H]2OC[C@@H](O)[C@H](O)[C@H]2O)[C@@H](O)[C@H](O)[C@H]1O | 7.86% [at 17.3 µM] | –
23 | COc1cc(C2OCC3(O)C(c4ccc(O[C@@H]5O[C@H](CO)[C@@H](O)[C@H](O)[C@H]5O)c(OC)c4)OCC23O)ccc1O (some centres undefined) | 1.88% [at 17.3 µM] | –
24 | CC1(C)CC2C3=CCC4[C@@]5(C)CC[C@H](OC6OCC(O)C(OC7OC(CO)C(O)C(O)C7O)C6O)C(C)(C)C5CC[C@@]4(C)[C@]3(C)C[C@H](O)[C@@]2(CO)[C@H](OC(=O)c2ccccc2)C1 (some centres undefined) | -4.21% [at 9.29 µM] | –
25 | O=C(/C=C/c1ccc(O)cc1)OCC1OC(O)C(OC2OC(CO)C(O)C(O)C2O)C(O)C1O (centres undefined) | 6.71% [at 17.3 µM] | –
26 | C=C[C@H]1[C@H](O[C@@H]2O[C@H](CO)[C@@H](O)[C@H](O)[C@H]2O)OC=C(C(=O)OC)[C@H]1CCO | 8.76% | –
27 | CC1(C)CC[C@]2(C(=O)O[C@@H]3O[C@H](CO)[C@@H](O)[C@H](O)[C@H]3O)CC[C@]3(C)C(=CCC4[C@@]5(C)CC[C@H](O[C@@H]6O[C@H](C(=O)O)[C@@H](O[C@@H]7O[C@H](CO)[C@@H](O)[C@H](O)[C@H]7O)[C@H](O)[C@H]6O[C@@H]6O[C@H](CO)[C@@H](O)[C@H](O)[C@H]6O)C(C)(C)C5CC[C@]43C)C2C1 (some centres undefined) | – | inactive [at 9.29 µM]
28 | CCCC(=O)Nc1cccc(NC(=O)c2ccccc2Br)c1 | -10.6% | –
29 | CC1OC(O[C@@H]2[C@@H](O)[C@H](OC(=O)[C@]34CCC(C)(C)C[C@H]3C3=CCC5[C@@]6(C)CC[C@H](O[C@@H]7O[C@H](C(=O)O)[C@@H](O)[C@H](O[C@@H]8OC[C@@H](O)[C@H](O)[C@H]8O)[C@H]7O[C@@H]7O[C@H](CO)[C@H](O)[C@H](O)[C@H]7O)[C@@](C)(C=O)C6CC[C@@]5(C)[C@]3(C)C[C@H]4O)O[C@H](C)[C@@H]2OC2OC(C)C(OC3OCC(O)C(O)C3O)C(O)C2O)C(O)C(O)C1O (some centres undefined) | – | inactive [at 9.29 µM]
